Measurements taken from ChEMBL document CHEMBL4513151, “CO-ADD screening of Institut Català d'Investigació Química (Spain) compounds”.
“And” between values parts separate entries of the source, which are not always exact repeats. Equal values may be shown once. Measured potencies and affinities stand elsewhere.

Legend:
Staphylococcus aureus = details: Concentration 32 ug.mL-1, ASSAY_TEST Inhibition of Bacterial Growth, detection method Absorption (OD600), MEDIA CAMHB, plate type 384well, NBS, CORNING #3640, time 18 hr
Escherichia coli = details: Concentration 32 ug.mL-1, ASSAY_TEST Inhibition of Bacterial Growth, detection method Absorption (OD600), MEDIA CAMHB, plate type 384well, NBS, CORNING #3640, time 18 hr

SMILES	Inhibition (Staphylococcus aureus; 32 ug/mL)	Inhibition (Escherichia coli; 32 ug/mL)	Inhibition (Staphylococcus aureus) [%]	Inhibition (Escherichia coli) [%]
C[C@]12CC[C@@](c3ccccc3)(O1)[C@H]1C=C[C@H](OC(=O)c3ccccc3)[C@H]12	15.6% and 15.32%	-5.43% and -1.36%	–	–
C[C@]12CC[C@@](C)(O1)[C@H]1C=C[C@H](OC(=O)c3ccccc3)[C@H]12	–	–	17.97	0.47
C=C1CC2(COC(C)(C)OC2)C[C@@H]1[C@@H](Nc1ccc(Br)cc1)c1ccccc1	–	–	25.91	2.09
C[C@]12CC[C@@H](O1)[C@H]1C=C[C@H](OC(=O)c3ccccc3)[C@H]12	–	–	21.38	2.42
C=C1CC(C(=O)OC)(C(=O)OC)C[C@@H]1[C@H](c1ccccc1)n1ccc2ccccc21	–	–	19.16	2.95
C[C@]12CC[C@@](C3CCCC3)(O1)[C@H]1C=C[C@H](OC(=O)c3ccccc3)[C@H]12	–	–	23.21	7.38
C[C@@H]1CC(=O)C=C2C(=O)[C@@H]3[C@@H](C3(C)C)[C@]21C	–	–	24.26	3.69
C=C1CC(C(=O)OC)(C(=O)OC)C[C@@H]1[C@@H](NS(=O)(=O)c1ccc(C)cc1)c1ccccc1	–	–	21	-0.02
C=C1CC(C(=O)OC)(C(=O)OC)C[C@@H]1[C@H](c1ccccc1)n1ccc2ccc(Cl)cc21	–	–	17.85	1.22
C[C@]12CC[C@@](c3ccc(C(F)(F)F)cc3)(O1)[C@H]1C=C[C@H](OC(=O)c3ccccc3)[C@H]12	20.36% and 17.47%	2.03% and 5%	–	–
C[C@]12CC[C@@](c3ccc4ccccc4c3)(O1)[C@H]1C=C[C@H](OC(=O)c3ccccc3)[C@H]12	–	–	16.21	-2.58
C=C1CC(COC)(COC)C[C@@H]1[C@@H](Nc1ccc(Br)cc1)c1ccccc1	–	–	4.73	-1.74
C[C@]12CC[C@@](C3CC3)(O1)[C@H]1C=C[C@H](OC(=O)c3ccccc3)[C@H]12	14.3% and 9.5%	-1.08% and -3.45%	–	–
C=C1CC(COCc2ccc(OC)cc2)(COCc2ccc(OC)cc2)C[C@@H]1[C@@H](Nc1ccc(Br)cc1)c1ccccc1	–	–	-1.38	-13.28
